SMILES strings stand for the structures. Values joined by “and” are separate entries in the source; they are usually repeats but may differ in a detail not shown here. Equal entries are not always repeated. Out of some 16,000 compounds screened, about 5,700 (36%) were called active. Not shown: some 24% with an inconclusive outcome. Calls follow the shape of the dose curve; as a rule, active = well fitted curve in the direction sought with a large enough effect; inconclusive = small, poorly fitted or top-dose-only effect, or effect the other way; inactive = no such curve, though single readings can be large or run the other way. This is one part of the list. Some compounds were tested as several samples or in several runs, with calls that do not always agree.
% is scaled to controls: 0 for no effect and ±100 for the full control effect.

The target of this experiment is Cytochrome P450 1A2 (Homo sapiens) (UniProt P05177). The experiment in a line: Cytochrome panel assay with activity outcomes. The following applies: recombinant CYP, pro-luciferin dealkylation, luminescence, p450-cyp1a2; series mostly up to 57.1 µM; activity, negative = inhibition: at the top concentration.
Chain of Cytochrome P450 1A2 (Homo sapiens) (P05177 whole entry, looked up): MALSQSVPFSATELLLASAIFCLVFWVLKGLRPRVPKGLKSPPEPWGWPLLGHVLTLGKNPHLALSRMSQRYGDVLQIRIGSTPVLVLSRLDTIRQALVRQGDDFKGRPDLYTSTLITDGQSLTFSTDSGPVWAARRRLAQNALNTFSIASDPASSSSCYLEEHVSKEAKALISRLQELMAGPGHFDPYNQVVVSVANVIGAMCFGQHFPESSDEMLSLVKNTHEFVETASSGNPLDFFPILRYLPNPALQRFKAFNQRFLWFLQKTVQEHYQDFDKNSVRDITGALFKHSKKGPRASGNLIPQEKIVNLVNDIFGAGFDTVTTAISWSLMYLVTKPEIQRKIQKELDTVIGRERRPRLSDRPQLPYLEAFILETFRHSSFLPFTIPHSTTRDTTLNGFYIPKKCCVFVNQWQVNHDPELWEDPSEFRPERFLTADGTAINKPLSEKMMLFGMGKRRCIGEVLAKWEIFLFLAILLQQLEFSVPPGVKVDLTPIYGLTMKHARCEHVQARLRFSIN
In the case of `C/C(CCN1CCCCc2nc(C)c(C)cc21)=N\O[C@@H](C)CN1CCCCc2nc(C)c(C)cc21`, the “activity, negative = inhibition” value is -20.9% [at 11.4 µM] (inactive).

Turning to `CC1=NS(=O)(=O)c2cc(Cl)ccc2N1`, the AC50 was 3.16 µM (active) and 2 µM (active).

Take `Cc1noc(C)c1-c1cncnc1NC1CC1`: the “activity, negative = inhibition” value was -12.4% (inactive).

In the case of `O=C(NCCc1ccc(Cl)cc1)c1ncn[nH]1`, the AC50 was 20 µM (active).

`CCC(=O)NC(NC(=O)CC)C(Cl)Cl`: the “activity, negative = inhibition” value is -1.98% (inactive).

As for `CN1C(C(=O)Nc2ccccn2)=C(O)c2ccccc2S1(=O)=O`, the AC50 result is “inactive and 20 µM (active)”.

On to `CCC(O)CNc1nc(-n2nc(C)cc2C)nc2sc3c(c12)CC(C)(C)OC3` (configuration not stated), for which the AC50 is 14.1 µM (active).

For the compound `COc1ccc(O[C@H]2C=C[C@@H](c3ccccc3)O[C@H]2COC(=O)N2CCCCC2)cc1`, the activity, negative = inhibition was -4.44% [at 11.4 µM] (inactive).

As for `Cc1noc(C)c1-c1cc(Nc2ccc(F)cc2)ncn1`, the concentration at half-maximal activity (AC50) was 0.501 µM (active).

On to `CN1CCN(c2nc3c(c(=O)n(C)c(=O)n3C)n2C)CC1`, for which the “activity, negative = inhibition” value is -16.8% [at 2.29 µM] (inactive).

Consider `CCCCc1c(O)nc(SCCN(C)C)n(-c2ccccc2)c1=O`, for which the “activity, negative = inhibition” value is 7.61% (inactive).

Regarding `Nc1nc(Br)c2ccccc2c1-c1ccc(F)cc1`, the AC50 is 1.26 µM (active).

As to `O=c1cc(CSc2nnc(-c3cccnc3)n2-c2ccccc2F)nc2sccn12`, the “activity, negative = inhibition” value is -0.0564% (inactive).

Turning to `O=c1c(-c2cccs2)nc2cnc(Oc3ccccc3)nc2n1C1CC1`, the AC50 is 2.51 µM (active).

In the case of `O=C(N[C@@H](Cc1ccccc1)C(=O)CCl)OCc1ccccc1`, the AC50 was 3.16 µM (active).

For the compound `CCOc1ccc(/C(O)=C2\C(=O)C(=O)N(CCOCCO)C2c2ccccc2OC)cc1` (configuration not stated), the “activity, negative = inhibition” value was -4.5% (inactive).

Take `CCCCOC(=O)CSc1nnc(-c2cc(OC)c(OC)c(OC)c2)o1`: the AC50 was 31.6 µM (active).

With `CCCOc1ccc(/C=C/C(=O)Nc2ccc([N+](=O)[O-])cc2C)cc1`, the “activity, negative = inhibition” value is -11.5% (inactive).

`N#CCCSC(=S)[C@H]1CCCC1=N`: the AC50 was 3.16 µM (active).

As for `COc1cc(OC)cc(C(=O)NC(=S)Nc2ccc(Cl)c(C(=O)O)c2)c1`, the “activity, negative = inhibition” value was -4.61% (inactive).

Regarding `CC(C)(C)C(=O)Nc1cccc(-c2nc3ccccc3c(=O)o2)c1`, the AC50 was 11.2 µM (active).

In the case of `COc1ccccc1CNc1ncnc2ccc(-c3ccccc3C#N)cc12`, the AC50 is 1.26 µM (active).

Take `O=C(c1cc(C(F)(F)F)cc(C(F)(F)F)c1)N1CCC2(CC1)CCN(c1ccccn1)CC2`: the “activity, negative = inhibition” value was -13.7% (inactive).

Consider `CCNc1ncc2nc(-c3ccc(Cl)cc3)c(=O)n(C3CC3)c2n1`, for which the AC50 was 0.501 µM (active).

Take `COCC(=O)N1CCC[C@@]2(CCN(Cc3ccccc3OC)C2)C1`: the “activity, negative = inhibition” value is 6.76% (inactive).

`Cc1c(C#N)c(=O)oc2ccc3ccccc3c12`: the AC50 is 0.126 µM (active).

For `Cc1cccc(NC(=O)CCCN2C(=O)c3cccc4cccc(c34)C2=O)c1`, the AC50 is 6.31 µM (active).

As for `O=C(Nc1ccc(OC(=O)c2cccnc2)cc1)c1cccnc1`, the “activity, negative = inhibition” value was -22.8% (inactive).

For the compound `Cc1ccccc1C(=O)c1c[nH]c(C(=O)NCc2cccs2)c1`, the AC50 was 10 µM (active).

For the compound `COc1cccc(-c2cc(C(F)(F)F)nc(N3CCOCC3)n2)c1`, the AC50 is 0.794 µM (active).

Take `O=C(O)Cc1ccc2c(c1)N(S(=O)(=O)c1cccc(C(F)(F)F)c1)CC(C(=O)O)O2` (configuration not stated): the “activity, negative = inhibition” value is -19.2% (inactive).

Consider `CN(C(=O)COc1cccc(Br)c1)C1CCS(=O)(=O)C1` (configuration not stated), for which the “activity, negative = inhibition” value is -26.4% (inactive).

For `O=c1ccn(-c2cccc(C(F)(F)F)c2)nc1-c1ccn(-c2ccccc2F)n1`, the AC50 was 5.62 µM (active).

Regarding `Cc1cnn(-c2cc(N/N=C/c3ccccc3F)ncn2)c1`, the AC50 was 0.562 µM (active).

As to `COc1cccc(/C=N/n2c(=S)n(C)c3cc(C)c(C)cc32)c1OC`, the AC50 was 2.24 µM (active).

For the compound `Cn1c(-c2ccccc2)cnc1N`, the half-maximal activity concentration (AC50) is 17.8 µM (active).

As to `O=C(O)[C@@H]1[C@@H](C(=O)NCc2ccccn2)[C@@H]2C=C[C@@H]1O2`, the activity, negative = inhibition is -0.104% [at 2.29 µM] (inactive).

Take `Cc1ncc([N+](=O)[O-])n1CC(C)O` (configuration not stated): the “activity, negative = inhibition” value was 3.46% (inactive).

As for `Cc1nnc(NC(=O)c2oc3c(ccc4ccccc43)c2C)s1`, the AC50 was 0.2 µM (active).

For the compound `CN(C)Cc1ccccc1-c1ccc2ncnc(N(C)Cc3ccco3)c2c1`, the AC50 is 2 µM (active).

With `Cc1ccc(C2/C(=C(/O)c3ccccc3)C(=O)C(=O)N2CCN2CCOCC2)o1` (configuration not stated), the “activity, negative = inhibition” value was -25.3% (inactive).

Turning to `CCOC(=O)N1CCN(C(=O)c2ccc(NC(C)=O)cc2)CC1`, the “activity, negative = inhibition” value was 6.91% (inactive).

Consider `COc1ccc(S(=O)(=O)N(CCc2ccccc2)CC(=O)N2CCOCC2)cc1`, for which the “activity, negative = inhibition” value is -25.1% (inactive).

For `[Cu].[O-]/N=C1/C(=[OH+])Nc2ccccc21.[O-]Nc1c(O)[nH]c2ccccc12`, the “activity, negative = inhibition” value was -20.1% [at 2.29 µM] (inactive).

On to `COc1ccccc1-c1c(C)oc2c(CN3CCN(CCO)CC3)c(O)ccc2c1=O`, for which the AC50 result was “inactive”.

Consider `O=c1c(-c2cc(F)cc(F)c2)nc2cnc(Oc3ccccc3)nc2n1C1CC1`, for which the AC50 is 2.51 µM (active).

As to `CC(C)CNC(=O)CCCc1c[nH]c2ccccc12`, the AC50 is 14.1 µM (active).

In general, AC50 refers to the concentration at which the activity in the assay is half-maximal.

Source of the values: PubChem BioAssay AID1851 (National Center for Advancing Translational Sciences (NCATS), 2009).
